Data on seven compounds can be found in PubChem BioAssay (NCI).

The structures appear in SMILES notation. The panel holds about 79,000 compounds, 15% with a hit somewhere; the sample as a whole holds those more often. A number with no mark means an inactive call. Calls of active or inactive are those of the source. Rule as the data show it: active = growth inhibition above about 70%; inactive = the rest.

Test [1] is described as follows: NCI Yeast Anticancer Drug Screen. Data for the rad50 strain (AID 155).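 Also: 0% = growth of vehicle-only cultures of the same strain.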 As to conditions: S. cerevisiae rad50 strain growth inhibition, active compounds read high. In short, it runs like this: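 A DNA repair-deficient yeast mutant serves as the test organism; compound-induced growth inhibition is calculated against vehicle-treated cells.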
The nature of test [2]: NCI Yeast Anticancer Drug Screen. Data for the mec2-1 strain (AID 157). The settings on record: S. cerevisiae mec2-1 strain, active compounds read high. The method in brief: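 Each compound was tested on mec2-1 yeast, a strain altered in DNA damage repair or cell cycle control. Growth inhibition is reported relative to vehicle.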
The nature of test [3]: NCI Yeast Anticancer Drug Screen. Data for the sgs1 mgt1 strain (AID 161).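 Also: 0% = growth of cultures given vehicle only.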 The settings on record: S. cerevisiae sgs1 mgt1 strain, active compounds read high. In short, it runs like this:
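Mutant yeast exposed to compound; growth scored against vehicle-only wells.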

The nature of test [4]: NCI Yeast Anticancer Drug Screen. Data for the cln2 rad14 strain (AID 165).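 Also: 0% = growth equal to vehicle treated cultures.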 The settings on record: S. cerevisiae cln2 rad14 strain, active compounds read high. In short, it runs like this: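 Test compounds were added to cln2 rad14 yeast cultures; inhibition of growth was then determined by comparison with vehicle treatment.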
A short description of test [5]: NCI Yeast Anticancer Drug Screen. Data for the bub3 strain (AID 167). The settings on record: S. cerevisiae bub3 mutant strain, active compounds read high. The method in brief: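 Inhibition values come from growth of compound-treated mutant yeast normalised to vehicle-treated controls.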
The nature of test [6]: NCI Yeast Anticancer Drug Screen. Data for the mlh1 rad18 strain (AID 175). The settings on record: S. cerevisiae mlh1 rad18 strain growth inhibition, active compounds read high. The method in brief: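 Inhibition values reflect reduced growth of mutant yeast versus vehicle-treated controls following compound exposure; the mutations affect DNA damage repair.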
The mark [7] stands for this setting: at 5.0 µM (retest, dose inferred, filed as 0.5).
[8] abbreviates: at 50.0 µM (retest, dose inferred, filed as 5.0).

As for `ONC(=Nc1cccc2ccccc12)C(=Nc1cccc2ccccc12)NO`, the growth inhibition in test [1] (setting [7]) is 9%; in test [1] (setting [8]), 65%; in test [1] (at 50.0 µM), 33.9%; in test [2] (setting [7]), -8%; in test [2] (setting [8]) it was 97% (active); in test [2] (at 50.0 µM), 23.3%. The growth inhibition in test [3] (setting [7]) is 8%; in test [3] (setting [8]) it was 46%; in test [3] (at 50.0 µM) it was 13.4%; in test [4] (setting [7]), -16%; in test [4] (setting [8]), 73% (active); in test [4] (at 50.0 µM), -41.9%. Moreover, the growth inhibition was 10% in test [5] (setting [7]); 97% (active) in test [5] (setting [8]); 47.5% in test [5] (at 50.0 µM); -9% in test [6] (setting [7]); 91% (active) in test [6] (setting [8]); 57.6% in test [6] (at 50.0 µM).
For the compound `O/N=C(/C[N+]12CN3CN(CN(C3)C1)C2)c1ccc(I)cc1`, the growth inhibition is 0% in test [1] (setting [7]); 20% in test [1] (setting [8]); 91.6% (active) in test [1] (at 50.0 µM); -4% in test [2] (setting [7]); 40% in test [2] (setting [8]); 84% (active) in test [2] (at 50.0 µM). Also, the growth inhibition in test [3] (setting [7]) is -4%; in test [3] (setting [8]), 55%; in test [3] (at 50.0 µM) it was 96.2% (active); in test [4] (setting [7]) it was -1%; in test [4] (setting [8]) it was 23%; in test [4] (at 50.0 µM), 91.7% (active). Moreover, the growth inhibition in test [5] (setting [7]) was 1%; in test [5] (setting [8]), 12%; in test [5] (at 50.0 µM), 77.6% (active); in test [6] (setting [7]), 12%; in test [6] (setting [8]), 57%; in test [6] (at 50.0 µM) it was 92% (active).
As for `C=CCSc1nc2ccc(N3C(=O)C=CC3=O)cc2s1`, the growth inhibition in test [1] (setting [7]) was 59%; in test [1] (setting [8]), 99% (active); in test [1] (at 50.0 µM) it was 94.7% (active); in test [2] (setting [7]), 50%; in test [2] (setting [8]) it was 99% (active); in test [2] (at 50.0 µM), 98% (active). The growth inhibition in test [3] (setting [7]) is 51%; in test [3] (setting [8]) it was 100% (active); in test [3] (at 50.0 µM), 97.5% (active); in test [4] (setting [7]), 24%; in test [4] (setting [8]) it was 98% (active); in test [4] (at 50.0 µM), 96.5% (active). In addition, the growth inhibition was 27% in test [5] (setting [7]); 99% (active) in test [5] (setting [8]); 99% (active) in test [5] (at 50.0 µM); 85% (active) in test [6] (setting [7]); 97% (active) in test [6] (setting [8]); 97.8% (active) in test [6] (at 50.0 µM).
Consider `CSC(=N)N1N=C2/C(=C/c3ccccc3)CCC[C@H]2[C@H]1c1ccccc1`, for which the growth inhibition is -17% in test [1] (setting [7]); -14% in test [1] (setting [8]); 21.4% in test [1] (at 50.0 µM); -7% in test [2] (setting [7]); -2% in test [2] (setting [8]); -6.7% in test [2] (at 50.0 µM). Besides, the growth inhibition was -13% in test [3] (setting [7]); 13% in test [3] (setting [8]); 40.7% in test [3] (at 50.0 µM); -35% in test [4] (setting [7]); 5% in test [4] (setting [8]); -14.8% in test [4] (at 50.0 µM). For the same compound, the growth inhibition in test [5] (setting [7]) was -3%; in test [5] (setting [8]), 5%; in test [5] (at 50.0 µM), 4.45%; in test [6] (setting [7]) it was -10%; in test [6] (setting [8]) it was 29%; in test [6] (at 50.0 µM) it was 27.9%.
With `CCOC(=O)C1CSC(c2c(CO)cnc(C)c2O)N1` (stereo unspecified), the growth inhibition is -1% in test [1] (setting [7]); 5% in test [1] (setting [8]); 47.6% in test [1] (at 50.0 µM); -8% in test [2] (setting [7]); -3% in test [2] (setting [8]); 0.75% in test [2] (at 50.0 µM). Besides, the growth inhibition in test [3] (setting [7]) was -3%; in test [3] (setting [8]), 2%; in test [3] (at 50.0 µM) it was 9.55%; in test [4] (setting [7]), 4%; in test [4] (setting [8]), 7%; in test [4] (at 50.0 µM) it was -4.1%. Further, the growth inhibition in test [5] (setting [7]) is 2%; in test [5] (setting [8]), 14%; in test [5] (at 50.0 µM) it was 10.8%; in test [6] (setting [7]), 2%; in test [6] (setting [8]), 5%; in test [6] (at 50.0 µM) it was 18.1%.
As for `Cc1nc(N)sc1N=Nc1ccccc1Br`, the growth inhibition in test [1] (setting [7]) is -20%; in test [1] (setting [8]), 89% (active); in test [1] (at 50.0 µM) it was 88% (active); in test [2] (setting [7]), -11%; in test [2] (setting [8]), 97% (active); in test [2] (at 50.0 µM) it was 94.2% (active). Moreover, the growth inhibition in test [3] (setting [7]) was 0%; in test [3] (setting [8]) it was 93% (active); in test [3] (at 50.0 µM) it was 92.1% (active); in test [4] (setting [7]) it was -5%; in test [4] (setting [8]) it was 62%; in test [4] (at 50.0 µM), 91.3% (active). Moreover, the growth inhibition in test [5] (setting [7]) is -1%; in test [5] (setting [8]) it was 91% (active); in test [5] (at 50.0 µM), 95.8% (active); in test [6] (setting [7]), 34%; in test [6] (setting [8]), 96% (active); in test [6] (at 50.0 µM), 95.8% (active).
As for `COC1OC(COC(=O)c2ccccc2)CC1F` (stereo unspecified), the growth inhibition in test [1] (setting [7]) is 16%; in test [1] (setting [8]) it was -26%; in test [1] (at 50.0 µM), 93.5% (active); in test [2] (setting [7]), -8%; in test [2] (setting [8]), -22%; in test [2] (at 50.0 µM), 94.8% (active). Besides, the growth inhibition in test [3] (setting [7]) was -12%; in test [3] (setting [8]) it was -13%; in test [3] (at 50.0 µM), 94% (active); in test [4] (setting [7]), -24%; in test [4] (setting [8]) it was -2%; in test [4] (at 50.0 µM), 91.8% (active). In addition, the growth inhibition in test [5] (setting [7]) was 19%; in test [5] (setting [8]), 26%; in test [5] (at 50.0 µM), 93.3% (active); in test [6] (setting [7]), 18%; in test [6] (setting [8]) it was -54%; in test [6] (at 50.0 µM) it was 92.2% (active).
